These results are taken from PubChem BioAssay (NCI).

This is part of a sample that, as a whole, favours compounds with a hit. Of some 83,000 tested, about 20% had one in any assay.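 Percent growth is the endpoint: 0 to 100 indicates growth inhibition (40 means 60% inhibition), 0 means no net growth, and negative values indicate cell death.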 Values without a mark were called inactive. Activity calls are given as the source filed them. How the source made its calls: active means growth percent below 10; inactive means the rest.

Common to all, as to assay: NCI-60 one-dose screen, 48 h (100 = growth as untreated, 0 = no growth, -100 = all killed)
Holding throughout (settings): 10 µM unless noted

For test [1], the system named is EKVX NSCLC.
In test [2] the test system is SN12C renal.
Test [3] has as its system UO-31 renal.
In test [4] the test system is TK-10 renal.
Test [5] has as its system ACHN renal.
The subject of test [6] is A498 renal.
The test system of test [7] is CCRF-CEM leukemia.
Test [8] concerns MOLT-4 leukemia.
Test [9] concerns SR leukemia.
Test [10] relates to CAKI-1 renal.

As to `C/C(=N/N=C(N)N)c1ccc(Cl)cc1`, the growth in [1] was 87.8%; in test [2] it was 90.8%; in test [3], 78.2%; in [4], 55.3%; in [5] it was 96.1%; in test [6] it was 188%. Further, the growth in test [7] was 87.9%; in test [8], 145%; in test [9] it was 83.3%.

Take `CN1C(=O)/C(=C/c2nc(-c3cccc(F)c3)n3ccccc23)c2ccccc21`: the growth in [1] was 79%; in test [2], 85.9%; in test [3] it was 89.8%; in test [4] it was 61.7%; in test [5] it was 39.9%; in [10], 68%. Also, the figures for the growth in [7] and in [9] were 88.9% and 60.5%, respectively.

As for `CCOC(=O)c1c(C)c(C(=O)OCC)n(C)c1C`, the growth in test [1] is 75%; in [2], 104%; in [3], 81.2%; in test [4], 78.4%; in [5] it was 95.6%; in test [6] it was 83.9%. Besides, the results for the growth in test [7], in test [8] and in [9] were 84.9%, 87.1% and 87.8%, respectively.

On to `COc1ccc(/C=C/C(=O)Nc2cccnc2Nc2ccc(F)cc2)cc1`, for which the growth in test [1] was 88.4%; in test [2], 89.3%; in test [3], 95.4%; in test [4] it was 113%; in [5], 104%; in test [10], 86.5%. For the same compound, the growth in test [7] is 112%; in test [9], 88.7%.

With `OCc1nnn(-c2ccccc2)c1CO`, the growth in test [1] was 121%; in test [2] it was 102%; in test [3], 89.4%; in test [4] it was 121%; in test [5], 107%; in [10], 111%. In addition, the growth is 102% in test [7] and 104% in test [9].

On to `O=C1N(C2CCCCC2)C(=O)N1C1CCCCC1`, for which the growth was 51.3% in test [1]; 49.9% in [2]; 8.07% (active) in test [4]; 11.4% in [5]; 28.7% in test [10]; -11.9% (active) in test [6]. Further, the results for the growth in test [7] and in [8] were 4.67% (active) and 15.7%, respectively.

Regarding `NC(=O)N/N=C/c1ccc(Br)o1`, the growth was 101% in [1]; 86.1% in test [3]; 101% in [4]; 106% in test [5]; 98.4% in test [10]; 97.5% in [6]. Moreover, the results for the growth in test [7] and in test [9] were 108% and 97.6%, respectively.

For the compound `COc1ccc(-c2c(-c3cc(OC)c(OC)c(OC)c3)noc2N)cc1`, the growth in test [1] was 45.9%; in [2] it was 27.6%; in [3], 41.7%; in test [4], 67.3%; in test [10] it was 28.2%; in [6], 22.8%. Besides, the growth in [7] was 9.85% (active); in test [8], 13%; in test [9], 8.86% (active).

For `CCN1C[C@@H](C)n2c(c(O)c3c(=O)n(Cc4ccc(F)c(Cl)c4)nc(C(=O)NC)c32)C1=O`, the growth in [2] is 9.18% (active); in test [3] it was 11%; in [4], 31.6%; in [5], 13.7%; in [10] it was 15.9%; in test [6], -7.58% (active). Further, the growth in [7] was 40.4%; in test [8] it was 21.6%; in [9], 2.73% (active).

For the compound `O=C(O)c1ccc(NC(=O)c2cccc(Nc3ccnc(C(F)(F)F)c3)c2)cc1`, the growth was 106% in test [2]; 82% in test [3]; 97.8% in [4]; 103% in test [5]; 95.1% in test [10]; 106% in test [6]. In addition, the growth in test [7] was 94.8%; in test [8], 93.4%.

Turning to `CCOC(=O)c1c(NC(=O)C2CCCCC2C(=O)O)sc2c1CCCC2` (stereo not given), the growth is 104% in [2]; 81.4% in [3]; 113% in test [4]; 98.2% in test [5]; 92.7% in test [10]; 109% in test [6]. In addition, the values for the growth in test [7], in test [8] and in test [9] were 99.6%, 105% and 111%, respectively.

On to `C=C(C)[C@H]1CC/C(C)=C/CC[C@]2(C)O[C@H]2CC/C(COC(C)=O)=C\C1=O`, for which the growth in test [1] was 44.3%; in [2], 104%; in test [3], 69.4%; in test [4], 117%; in test [5], 98.9%; in test [7] it was 103%. Besides, the growth in [8] was 90.2%; in [9], 56.7%.

On to `CCOc1nc(-c2ccccc2)cc2c(O)c(-c3nnco3)[nH]c(=O)c12`, for which the growth is 47.2% in [2]; 29.1% in [3]; 31.8% in test [4]; 52.3% in [5]; 34.6% in [10]; 45.3% in test [6]. The results for the growth in test [7], in test [8] and in test [9] were 15.7%, 30% and 21.3%, respectively.

With `O=[P@@]1(c2ccccc2)O[C@H](COCc2ccccc2)[C@@H](OCc2ccccc2)[C@H](OCc2ccccc2)[C@H]1NCc1ccccc1`, the growth in test [1] is 17.6%; in test [2], -39.4% (active); in test [3] it was -7.83% (active); in test [4], 13.5%; in test [5] it was 10%; in test [7], 15.9%. The figures for the growth in test [8] and in test [9] were 0.343% (active) and -2.72% (active), respectively.

On to `Cc1cc(=O)n2n1-c1ccc(Cl)cc1NC(=O)C2`, for which the growth is 99.1% in test [2]; 89.6% in test [3]; 117% in test [4]; 104% in test [5]; 88.4% in [10]; 119% in test [6]. The growth in [7] is 82.6%; in test [8], 108%; in test [9], 110%.

As for `CC1SC(c2c(Cl)cccc2Cl)N(NC(=O)c2[nH]c3ccc(F)cc3c2-c2ccccc2)C1=O` (stereo not given), the growth in test [1] is 41.8%; in test [2] it was 33.9%; in test [3], -17.6% (active); in test [4] it was 21.6%; in test [5], 34.4%; in [7] it was 56.1%. For the same compound, the values for the growth in test [8] and in test [9] were 69.1% and 54.8%, respectively.
